# The full list was thinned out, with hits kept by preference.
# SARS PLP yeast: inhibitors of SARS-CoV papain-like protease in yeast; 0.19% of 330,000 active; AID 485353; Potency, µM (highest dose often 32.9 µM), inactives show top-dose activity, positive = growth rescue, usual class: activators; S. cerevisiae expressing SARS-CoV PLpro, growth rescue; also: potency is read from the fitted curve at half-maximal effect; 0% is about no effect; nearly all actives have a fitted effect of over 55% in size
# NS1 inh: inhibitors of influenza NS1 protein function; AID 2326; Potency, µM (top dose mostly 46.1 µM), for the others: at the top dose activity, positive = more growth; 0.4% of 270,000 active; also: potency is read from the fitted curve at half-maximal effect; actives are rising curves; nearly all actives have a fitted effect of over 50% in size
#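 S. cerevisiae expressing influenza A NS1, grown in glucose, washed, then diluted 1:100 into pH 6.0 -URA galactose medium with 23 nl compound. Growth recovery read as OD600; NS1-free strain serves as control.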
# Tb PYK inh: blocks Trypanosoma brucei pyruvate kinase. Q57TT1. TbPYK enzyme, Kinase-Glo Plus ATP luminescence, 45 min. Potency, µM (series often up to 76.8 µM), inactives show at the highest dose activity, negative = inhibition, hits mostly inhibitors. 0.12% of 410,000 active. AID 624173; active = well fitted curve in the direction sought with a large enough effect; an effect the other way counts as inactive or inconclusive; also: potency is read from the fitted curve at half-maximal effect; % is scaled to controls: 0 for no effect and ±100 for the full control effect; nearly all actives have a fitted effect of over 50% in size
#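 Screened from lowest to highest concentration, compounds were pinned into TbPYK/substrate mixtures, and ADP (130 uM final) was added. Plates sat at room temperature for 45 min prior to Kinase-Glo Plus detection by luminescence.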
# Shiga toxin inh: Shiga toxin inhibition | Vero cells, Shiga toxin protein synthesis inhibition reporter | inhibition, % at 38.7 µM | 9.2% of 290,000 active; in the data active = inhibition mostly above about 28%, no sharp cut-off; inactive = mostly below about 43%; also: 0% is about no effect
# LmPK inhibitor: LmPK (Leishmania mexicana) enzyme inhibition; purified LmPK, Kinase-Glo ATP luminescence, 1 h; 0.37% of 290,000 active; Q27686; Potency, µM (titrated, usually from 57.5 µM), for inactives: at the highest dose activity change, negative = inhibition, most hits filed as inhibitors; active = well fitted curve in the direction sought with a large enough effect; an effect the other way counts as inactive or inconclusive; also: potency is read from the fitted curve at half-maximal effect; % is scaled to controls: 0 for no effect and ±100 for the full control effect
# Target sequence (Q27686 whole entry, looked up): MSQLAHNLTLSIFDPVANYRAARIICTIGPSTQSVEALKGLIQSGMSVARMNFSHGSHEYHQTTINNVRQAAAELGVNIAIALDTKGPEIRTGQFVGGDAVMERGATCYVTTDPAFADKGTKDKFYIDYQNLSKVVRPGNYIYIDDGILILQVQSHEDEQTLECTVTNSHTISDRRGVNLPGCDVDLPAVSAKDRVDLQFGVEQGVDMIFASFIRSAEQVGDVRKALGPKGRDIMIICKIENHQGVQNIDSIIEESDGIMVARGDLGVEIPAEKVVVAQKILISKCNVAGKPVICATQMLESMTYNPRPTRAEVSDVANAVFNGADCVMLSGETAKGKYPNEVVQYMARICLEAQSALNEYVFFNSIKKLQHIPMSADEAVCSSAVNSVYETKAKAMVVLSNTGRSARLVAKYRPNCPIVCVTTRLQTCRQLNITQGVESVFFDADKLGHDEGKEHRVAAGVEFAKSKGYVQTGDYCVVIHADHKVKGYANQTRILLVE
#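 Screened at intermediate enzyme activity to detect both inhibitors and activators: LmPK at 0.1 nM, with a 0.5 nM enzyme column as activation reference. PEP 0.5 mM, ADP 0.1 mM; ATP detected by luminescence after 1 h.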
# CHX counter: affects cycloheximide protein synthesis inhibition readout, counter-screen; cell reporter, cycloheximide protein synthesis inhibition counterscreen; max response, %; 12% of 300,000 active; in the data active = max response mostly above about 13%, no sharp cut-off; inactive = mostly below about 14%; also: read at 38.3 µM for the half of the compounds with a filed dose; 0% is about no effect
# The depositor's hits bear a star; ? = inconclusive; · = not tested or not shown. Unless noted, calls follow the shape of the full dose curve.
SMILES,SARS PLP yeast,NS1 inh,Tb PYK inh,Shiga toxin inh,LmPK inhibitor,CHX counter
COc1ccc(C(=O)Cn2cc[n+](C)c2)cc1,0%,-3%,-12%,-17,-2%,-3
Brc1cccc2sc(N3CCN(c4ccccc4)CC3)nc12,-8%,·,0%,30*,8%,24*
CCCCN1C(=O)N(c2nnc(C(C)(C)C)s2)C(O)C1c1ccc(C)cc1 (configuration not stated),-2%,-2%,-3%,30,-2%,17*
CN(C)C=NC1=NN(c2cccc(C(F)(F)F)c2)CC1,-17%,-23%,-10%,43*,-2%,43*
Cc1cc(-c2ccc(C(=O)O)s2)cnc1N,-6%,·,-11%,76*,-7%,43*
OC(c1ccc2ccccc2c1)c1ncc(-c2cccc3ccccc23)[nH]1 (configuration not stated),·,·,-16%,·,·,·
Cc1cccc(NC(=O)NCCCCc2ccccc2)c1,-10%,-109%,4%,23*,-6%,10
Nc1c(C(=O)NCCc2ccccc2)nnn1Cc1ccccc1,23%,4%,0%,43*,4%,30*
COc1ccc(S(=O)(=O)N/N=C\c2ccc3c(c2)OCO3)cc1,3%,-7%,-9%,18,3%,-1
CCOc1ccc2c(c1)C(=O)C(=O)N2CC1COc2ccccc2O1 (configuration not stated),-2%,0%,0%,-7,-1%,-3
Cc1nn(-c2ccccc2)c(Cl)c1/C=N/Nc1nc2ccccc2[nH]1,-8%,2%,-7%,146*,-25%,39*
Cc1cccc(-n2nnc(C(=O)NCc3ccccc3)c2N)c1,28%,-11%,7%,30,-1%,12*
Cc1nonc1C(=O)N/N=C/c1ccc([N+](=O)[O-])o1,-1%,·,-1%,88*,-10%,46*
O=[N+]([O-])c1cccc(SSc2cccc([N+](=O)[O-])c2)c1,·,·,11µM*,·,·,·
COc1ccc(N(Cc2ccccc2)N=O)cc1,0%,12%,-1%,·,5%,18*
CCOc1cccc(-c2csc(C3COc4ccccc4O3)n2)c1 (configuration not stated),8%,-8%,2%,31,-4%,28*
Cn1ncc2c(Nc3ccc(Cl)c(Cl)c3)ncnc21,5%,-29%,2%,35,9%,36*
CN(C)S(=O)(=O)c1cccc(C(=O)N=C2N=C3C=CC(Cl)=CN3Cc3ccccc32)c1,-2%,3%,-7%,130*,?,53*
Cc1cc(OCCN2CCOCC2)ccc1[N+](=O)[O-],7%,5%,9%,17,-6%,10
O=[N+]([O-])c1nn(-c2ccc3c(c2)OCCO3)n(O)c1=NC1CCCCC1,3%,-52%,-4%,101,3%,28*
C/C(=N\Nc1ccccc1C(=O)O)c1ccncc1,1%,15%,0%,43*,0%,18*
Fc1ccc(OCc2nnc(-c3ccccc3Br)o2)c(Cl)c1,-7%,-14%,1%,109*,0%,15*
COc1ccc2[nH]c(=O)c(CN(Cc3ccc(C)cc3)Cc3nnnn3CC3CCCO3)cc2c1 (configuration not stated),1%,-18%,-1%,40*,7%,40*
Cc1ccc(C(=O)Nc2sc(C)c(-c3ccccc3)c2C(N)=O)cc1[N+](=O)[O-],5%,8%,-11%,127*,2%,62*
O=C(Cc1ccccc1)Nc1ccc2c(c1)CCC2,-2%,·,-7%,105*,-3%,39*
SMILES,SARS PLP yeast,NS1 inh,Tb PYK inh,Shiga toxin inh,LmPK inhibitor,CHX counter
OC(COc1ccc(Br)cc1)CN1CCC(Cc2ccccc2)CC1 (configuration not stated),-21%,-4%,0%,-2,3%,-3
CC(=O)c1ccc(Nc2nc(-c3cccnc3)cs2)cc1,7%,16%,1%,20,1%,22*
COc1ccc(Br)cc1C(=O)Nc1ccc2oc(-c3cccnc3)nc2c1,·,·,1%,·,·,·
COc1ccc(/C=C/C(=O)c2cc(F)ccc2OC(=O)c2ccccc2)cc1OC,·,·,2%,·,·,·
CCCN(Cc1cc2cc(C)ccc2[nH]c1=O)C(=O)c1cccc(Cl)c1,·,·,4%,·,·,·
COc1ccc2nc(-n3c(C)ccc3C)sc2c1,-6%,-7%,2%,77*,0%,22*
S=c1[nH]nc(CCc2ccccc2)n1-c1ccc(Cl)cc1,0%,16%,?,-10,?,1
COc1cc(NC(=O)CSc2nc(C)cs2)cc(OC)c1,3%,-8%,-6%,5,-2%,9
COc1ccc(COC(=O)CCc2cc(OC)c(OC)c(OC)c2)cc1F,·,·,1%,·,·,·
CC(C)[C@H](NC(=O)N1c2ccccc2NC(=O)[C@@H]1C(C)C)C(=O)N1CCC(C(=O)O)CC1,10%,22%,-12%,12,-8%,8.9*
CC(=O)COc1ccc2cc(-c3ccccc3)c(=O)oc2c1,-18%,7%,2%,73*,-6%,42*
CC(=O)N1CCOc2cc(S(=O)(=O)Nc3cccc(C(F)(F)F)c3)c(Cl)cc21,-1%,·,-3%,·,·,·
Cc1cc(C)cc(NC(=O)OCCN2CCN(Cc3ccccc3)CCC2=O)c1,-16%,-35%,-2%,-15,3%,1
CN(CC(=O)Nc1ccc(Cl)c(S(=O)(=O)N(C)C)c1)Cc1ccccc1,5%,11%,0%,73*,-3%,40*
O=C(NCc1ccc(Cl)s1)C1CCC(=O)N(CCc2ccccn2)C1 (configuration not stated),-1%,-10%,-1%,-3,-4%,-3
COC(=O)CC1Oc2ccccc2-n2cc(-c3ccc(Cl)cc3)nc21 (configuration not stated),·,·,-6%,·,·,·
COc1cccc(C(=O)Nc2cnc(NC(=O)c3ccco3)cc2C)c1,-5%,-6%,5%,47*,0%,16*
c1ccc(CSc2nnc(-c3ccco3)o2)cc1,-1%,-32%,-3%,109*,0%,49*
Cc1ccc(CNCC(O)(c2ccccc2)c2ccccc2)cc1,0%,-7%,-1%,23,-2%,15*
COC(=O)c1sc(NC(=O)c2ccncc2)nc1C,-9%,-41%,-7%,9,-23%,5
CCc1ccccc1N1CC(c2nc3ccccc3n2CCCOc2ccc(Cl)cc2)CC1=O (configuration not stated),·,·,-30%,·,·,·
CN1C(=O)[C@H]2[C@@H](c3ccc(C(F)(F)F)cc3)N[C@]3(CCCN(Cc4cccn4C)C3=O)[C@H]2C1=O,·,·,4%,·,·,·
Cc1c(C(=O)c2ccccc2C(=O)O)sc2ccccc12,0%,1%,-10%,-7,2%,-1
CCC(=O)N1CCc2cc(S(=O)(=O)NCCC(=O)Nc3cc(C)ccc3OC)ccc21,·,·,-6%,·,·,·
COc1ccc(C(=O)c2sc(Nc3ccccc3)nc2C)cc1,-4%,-32%,2%,8,5%,7
O=C(c1ccc(S(=O)(=O)N2CCOCC2)cc1)N1CCc2ccccc2C1,2%,-12%,8%,-7,0%,0
O=C(CN1C(=O)S/C(=C\c2ccc(F)cc2)C1=O)Nc1cccc(S(=O)(=O)NCc2ccco2)c1,1%,?,8%,138*,5%,67*

# Assay outcomes (PubChem)
